# PubChem BioAssay
# The source made the active and inactive calls. Unless noted, the rule behind the calls is not given here.
# Experiments:
# [1] = test system: Wnt5a (protein binding on small-molecule microarray); assay: Wnt5a binders on small-molecule microarray, primary screen, biophysical, 635/667 nm fluorescence (AID 1142); details: 635 nm fluorescence, higher = more signal;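 note: fluorescence read at 667 nm with signal to noise per printed feature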
# [2] = cell viability in Huh7 cells, primary screen, cytotoxicity control for HCV replication inhibitor project, CellTiter-Glo luminescence, basal, 48 h (AID 1143); details: Huh7 HCV replicon, higher = more signal, called active from +8 up or from −8 down;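 note: Huh7 hepatoma cells carrying a hepatitis C replication reporter with no stimulus; test concentration not given here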
# [3] = P. aeruginosa biofilm formation inhibitors, primary screen, PAO1 strain, BacTiter-Glo luminescence, LB-PBS (AID 1144); details: 12 h, higher = more signal
# [4] = CREB reporter modulators without forskolin, primary screen, cell-based, PC12, CRE-LacZ reporter, unstimulated (AID 1145); details: no forskolin, luminescence, 4.5 h, higher = more signal, called active from +8 up or from −8 down
# [5] = CREB reporter modulators under forskolin, primary screen, cell-based, PC12, CRE-LacZ reporter, forskolin-stimulated (AID 1146); details: luminescence, 4.5 h, higher = more signal, called active from +8 up or from −8 down;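 note: PC12 cells with 6xCRE LacZ reporter stimulated by forskolin 10 µM; beta-galactosidase reporter signal reflecting CREB driven transcription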
# [6] = molecular target: Streptavidin (Streptomyces avidinii) (UniProt P22629); assay: streptavidin binders on small-molecule microarray, primary screen, artefact control for SMM compound annotation, biophysical, 635/667 nm fluorescence (AID 1147); details: streptavidin binding, higher = more signal;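 note: signal reflects streptavidin binding to arrayed compounds as a control protein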
# [7] = small-molecule binders of probe aInhba, primary screen, biochemical, small-molecule microarray, 635/667 nm fluorescence (AID 1148); details: higher = more signal;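 note: score merges 667nm spot fluorescence with signal-to-noise for antibody binding to printed compounds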
# [8] = molecular target: Torsin-1A (Homo sapiens) (UniProt O14656); assay: torsin A binders from cell lysate, primary screen, small-molecule microarray, wild-type, 635/667 nm (AID 1149); details: COS7 hTOR1A-WT lysate, 635 nm fluorescence, higher = more signal
# [9] = molecular target: Torsin-1A (Homo sapiens) (UniProt O14656); assay: small-molecule binders of mutant TOR1A in lysate, primary screen, cell lysate, small-molecule microarray, COS7 lysate, 635/667 nm fluorescence (AID 1150); details: COS7 hTOR1A mutant lysate, 635 nm fluorescence, higher = more signal;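 note: score pools 667 nm emission and signal to noise measuring lysate protein binding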
# [10] = test system: Sonic hedgehog protein (Shh); assay: small-molecule binders of Shh protein, primary screen, biochemical, small-molecule microarray, 635/667 nm fluorescence (AID 1151); details: small-molecule microarray binding, 635 nm fluorescence; higher = more signal;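 note: Shh protein binding to compounds spotted on small-molecule microarray slides; score combines spot fluorescence intensity with signal-to-noise across triplicate slides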
# [11] = E. coli DRC41 culture turbidity changes, primary screen, E. coli filamentation inducer project, strain DRC41, OD650, 48 h (AID 1152);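 note: E. coli MC1000 strain DRC41 lacking acrAB efflux pump and sulA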; details: E. coli DRC41 (acrAB sulA), higher = more signal, called active from +8 up or from −8 down
# [12] = small-molecule binders of probe aLefty1, primary screen, biochemical, small-molecule microarray, 635/667 nm fluorescence (AID 1153); details: higher = more signal;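 note: score merges spot fluorescence with signal-to-noise ratio from the scanned slide images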
# [13] = PSAC antagonists in infected red cells, primary screen, cell-based, P. falciparum Indochina, OD700, 1 h (AID 1154); details: P. falciparum Indochina infected RBC osmotic lysis, higher = more signal, called active from +8 up or from −8 down
# [14] = PSAC antagonists in infected red cells, primary screen, cell-based, P. falciparum Indochina, OD700, 2 h (AID 1155);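 note: lysis reports solute entry through the parasite surface anion channel PSAC; channel blockers reduce lysis of infected cells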; details: P. falciparum Indochina infected erythrocytes, osmotic lysis OD700; higher = more signal, called active from +8 up or from −8 down
# [15] = osmotic lysis modulators in infected erythrocytes, primary screen, PSAC antagonist project, cell-based, P. falciparum Indochina, OD700, 3 h (AID 1156); details: higher = more signal, called active from +8 up or from −8 down
# [16] = PSAC antagonists in infected red cells, primary screen, cell-based, P. falciparum Indochina, OD700, 18 h (AID 1157); details: P. falciparum Indochina infected erythrocytes, osmotic lysis OD700, 18 h; higher = more signal, called active from +8 up or from −8 down
# [17] = modulators of S6 phosphorylation in cells, primary screen, cell-based, A549, cytoblot, luminescence, serum-stimulated (AID 1158); details: A549 phospho-S6 cytoblot, 5 h, higher = more signal;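 note: serum-stimulated A549 lung adenocarcinoma cells; signal is phosphorylated S6 detected by cytoblot immunostaining with HRP secondary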
# [18] = molecular target: NADPH oxidase 2 (Homo sapiens) (UniProt P04839); assay: NOX2-dependent H2O2 signal modulators, primary screen, NOX inhibitor project, cell-based, HEK293-NOX2, PMA-stimulated, Amplex Red fluorescence (AID 1159); details: 45 min, higher = more signal, called active from +8 up or from −8 down; note: test concentration not given here
# [19] = molecular target: NADPH oxidase 4 (Homo sapiens) (UniProt Q9NPH5); assay: NOX4-dependent H2O2 signal modulators, primary screen, NOX inhibitor project, cell-based, HEK293-NOX4, tetracycline-induced, Amplex Red fluorescence (AID 1160); details: 45 min, higher = more signal, called active from +8 up or from −8 down
# [20] = molecular target: NADPH oxidase 5 (Homo sapiens) (UniProt Q96PH1); assay: NOX5-dependent H2O2 signal modulators, primary screen, NOX inhibitor project, cell-based, HEK293-NOX5, Amplex Red fluorescence (AID 1161); details: HEK293-NOX5, ionomycin, 45 min, higher = more signal
# NADPH oxidase 5 (Homo sapiens), sequence (Q96PH1 whole entry, looked up): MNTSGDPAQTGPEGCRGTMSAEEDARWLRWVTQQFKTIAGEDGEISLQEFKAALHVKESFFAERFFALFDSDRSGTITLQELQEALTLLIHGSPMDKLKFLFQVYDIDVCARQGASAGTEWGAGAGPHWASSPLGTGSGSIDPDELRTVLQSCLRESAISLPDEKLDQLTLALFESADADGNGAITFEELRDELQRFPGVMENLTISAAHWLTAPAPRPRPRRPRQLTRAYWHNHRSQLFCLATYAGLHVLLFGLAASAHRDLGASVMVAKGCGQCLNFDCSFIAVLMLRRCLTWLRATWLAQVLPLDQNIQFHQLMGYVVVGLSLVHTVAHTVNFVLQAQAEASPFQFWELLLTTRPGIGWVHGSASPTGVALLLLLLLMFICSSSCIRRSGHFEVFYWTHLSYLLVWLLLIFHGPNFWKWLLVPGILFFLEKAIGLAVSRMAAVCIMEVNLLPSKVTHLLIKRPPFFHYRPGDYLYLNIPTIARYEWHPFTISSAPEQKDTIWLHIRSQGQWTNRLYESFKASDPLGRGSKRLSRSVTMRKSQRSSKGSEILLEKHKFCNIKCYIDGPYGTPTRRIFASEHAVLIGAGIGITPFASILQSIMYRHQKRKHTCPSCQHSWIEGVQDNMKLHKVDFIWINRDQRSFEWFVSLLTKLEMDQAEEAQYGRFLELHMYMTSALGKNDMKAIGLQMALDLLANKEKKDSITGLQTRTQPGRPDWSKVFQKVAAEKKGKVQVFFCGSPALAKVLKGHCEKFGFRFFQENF
# Torsin-1A (Homo sapiens), sequence (O14656 whole entry, looked up): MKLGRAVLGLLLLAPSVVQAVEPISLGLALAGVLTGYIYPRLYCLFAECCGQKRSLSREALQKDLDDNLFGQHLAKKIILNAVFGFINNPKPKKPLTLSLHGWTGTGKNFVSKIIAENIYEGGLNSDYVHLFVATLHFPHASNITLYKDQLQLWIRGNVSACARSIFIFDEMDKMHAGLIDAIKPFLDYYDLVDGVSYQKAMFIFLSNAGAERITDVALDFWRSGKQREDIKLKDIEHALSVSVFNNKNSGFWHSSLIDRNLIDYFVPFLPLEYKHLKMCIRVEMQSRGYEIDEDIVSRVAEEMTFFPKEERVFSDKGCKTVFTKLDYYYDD
# Streptavidin (Streptomyces avidinii), sequence (P22629 whole entry, looked up): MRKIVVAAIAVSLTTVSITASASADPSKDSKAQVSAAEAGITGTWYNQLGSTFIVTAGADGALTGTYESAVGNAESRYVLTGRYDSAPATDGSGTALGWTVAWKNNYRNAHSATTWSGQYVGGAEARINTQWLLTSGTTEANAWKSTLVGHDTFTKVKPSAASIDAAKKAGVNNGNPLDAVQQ
# NADPH oxidase 4 (Homo sapiens), sequence (Q9NPH5 whole entry, looked up): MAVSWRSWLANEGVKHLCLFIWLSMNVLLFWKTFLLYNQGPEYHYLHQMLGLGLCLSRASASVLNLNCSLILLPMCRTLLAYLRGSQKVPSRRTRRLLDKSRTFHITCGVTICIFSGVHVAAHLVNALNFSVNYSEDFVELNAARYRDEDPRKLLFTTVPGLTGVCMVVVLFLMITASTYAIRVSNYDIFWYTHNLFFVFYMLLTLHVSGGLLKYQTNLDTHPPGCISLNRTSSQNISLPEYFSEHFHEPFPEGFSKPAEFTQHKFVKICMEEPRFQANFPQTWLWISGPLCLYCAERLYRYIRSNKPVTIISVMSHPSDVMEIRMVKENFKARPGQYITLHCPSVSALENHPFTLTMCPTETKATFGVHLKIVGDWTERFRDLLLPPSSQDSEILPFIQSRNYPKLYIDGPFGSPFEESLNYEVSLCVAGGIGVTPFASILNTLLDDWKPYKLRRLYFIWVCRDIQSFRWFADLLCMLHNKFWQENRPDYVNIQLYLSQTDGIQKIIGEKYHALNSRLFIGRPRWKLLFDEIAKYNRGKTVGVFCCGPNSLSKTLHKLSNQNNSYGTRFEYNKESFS
# NADPH oxidase 2 (Homo sapiens), sequence (P04839 whole entry, looked up): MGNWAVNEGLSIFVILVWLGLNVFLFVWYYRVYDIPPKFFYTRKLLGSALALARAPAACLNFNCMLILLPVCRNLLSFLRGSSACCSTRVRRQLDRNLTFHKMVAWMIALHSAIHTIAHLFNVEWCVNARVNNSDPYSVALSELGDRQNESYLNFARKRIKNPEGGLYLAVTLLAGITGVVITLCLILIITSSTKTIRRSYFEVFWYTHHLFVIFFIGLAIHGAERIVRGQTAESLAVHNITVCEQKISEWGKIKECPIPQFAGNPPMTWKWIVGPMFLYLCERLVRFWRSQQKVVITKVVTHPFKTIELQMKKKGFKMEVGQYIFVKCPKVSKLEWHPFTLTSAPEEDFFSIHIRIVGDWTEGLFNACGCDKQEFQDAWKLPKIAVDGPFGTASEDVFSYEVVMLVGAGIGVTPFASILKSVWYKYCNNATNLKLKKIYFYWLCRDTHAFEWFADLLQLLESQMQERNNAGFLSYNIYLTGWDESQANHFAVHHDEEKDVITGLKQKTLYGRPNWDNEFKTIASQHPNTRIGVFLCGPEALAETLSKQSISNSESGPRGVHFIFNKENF
Compound,composite z-score [1],z-score [2],z-score [3],z-score [4],z-score [5],composite z-score [6],composite z-score [7],composite z-score [8],composite z-score [9],composite z-score [10],z-score [11],composite z-score [12],z-score [13],z-score [14],z-score [15],z-score [16],z-score [17],z-score [18],z-score [19],z-score [20]
COc1cc(NN2C(C(O)c3ccc(I)cc3)C=CC3C(=O)N(c4ccccc4)C(=O)C32)cc(OC)c1OC (stereo not given),0.378,-3.44 (inactive),-1.28 (inactive),-0.136 (inactive),0.0938 (inactive),0.901,0.233,0.544,0.743,0.325,-0.877 (inactive),0.365,2.08 (inactive),0.477 (inactive),0.481 (inactive),-0.497 (inactive),1.52,-3.15 (inactive),-4.09 (inactive),-6.01
CO[C@H]1O[C@H](CO)[C@@H](OC(=O)CCc2ccccc2)[C@H](OC(=O)c2cc3ccccc3[nH]2)[C@H]1OC(=O)c1cc2ccccc2[nH]1,0.156,-5.71 (inactive),-1.99 (inactive),-1.28 (inactive),-1.2 (inactive),-0.0944,0.0391,0.71,0.913,0.832,2.71 (inactive),-0.162,2.39 (inactive),0.923 (inactive),-2.27 (inactive),1.1 (inactive),2.17,-0.601 (inactive),0.0901 (inactive),0.855
COCCOC(=O)N1C(=O)[C@@]2(c3ccccc31)[C@H](c1ccccc1OCCO)N1[C@H](c3ccccc3)[C@H](c3ccccc3)OC(=O)[C@H]1[C@@H]2C(N)=O,0.408,-4.2 (inactive),-0.0116 (inactive),0.272 (inactive),1.86 (inactive),1.25,0.296,-0.401,1.07,1.48,-0.714 (inactive),0.221,3.59 (inactive),1.18 (inactive),-0.463 (inactive),0.689 (inactive),0.231,1.88 (inactive),0.787 (inactive),0.212
C=C[C@@H](OC)[C@H](OC(=O)Nc1ccc(OC)cc1)c1ccc(OC)c(O)c1,-0.451,-0.749 (inactive),-0.327 (inactive),0.702 (inactive),0.177 (inactive),-0.833,-0.166,-2.5,-1.12,0.63,0.139 (inactive),-0.123,2.48 (inactive),0.96 (inactive),0.0081 (inactive),0.45 (inactive),-0.0451,-2.52 (inactive),-1.04 (inactive),-1.2
Cc1ccc(S[C@]2(C(=O)NC(C)C)CC(=O)N(Cc3ccccc3Cl)[C@@H]2c2ccc(CO)cc2)cc1,-0.323,-2.67 (inactive),-0.141 (inactive),-0.295 (inactive),0.506 (inactive),-1.03,-0.149,-2.93,-1.86,-0.761,-1.03 (inactive),0.0509,3.11 (inactive),0.0285 (inactive),1.5 (inactive),0.253 (inactive),-0.026,-0.984 (inactive),-1.19 (inactive),-0.486
[N-]=[N+]=NCc1ccccc1[C@H]1OC(c2ccc(OCCCO)cc2)=N[C@@]1(Cc1ccccc1)C(=O)NCCN1CCOCC1,0.526,-3.01 (inactive),-0.206 (inactive),1.53 (inactive),-0.355 (inactive),1.13,0.555,1.03,0.604,0.502,0.694 (inactive),0.843,28.1 (active),22.1 (active),3.64 (inactive),3.74 (inactive),-0.281,0.0323 (inactive),1.93 (inactive),1.58
[N-]=[N+]=Nc1ccccc1C[C@]1(C(=O)O)N=C(c2ccc(OCCCO)cc2)O[C@H]1c1ccccc1N=[N+]=[N-],0.0284,-1.26 (inactive),0.0243 (inactive),0.274 (inactive),-1.65 (inactive),1.58,0.362,0.327,0.241,-0.0242,0.476 (inactive),0.612,30.8 (active),27.6 (active),2.88 (inactive),4.45 (inactive),-0.0428,-2.72 (inactive),0.551 (inactive),-2.15
CC(C)C(CO)N1C(=O)[C@@H]2[C@H]3C(=O)OCC=C[C@H]3OC23C=CCN(C(C)(C)C)C(=O)[C@@H]13 (stereo not given in full),-0.682,-0.342 (inactive),0.947 (inactive),1.01 (inactive),0.412 (inactive),-0.633,-0.0762,-1.59,-0.934,0.54,-0.875 (inactive),-0.155,0.897 (inactive),0.226 (inactive),0.697 (inactive),0.0863 (inactive),-0.154,0.997 (inactive),0.16 (inactive),1.92
CC1(C)C(=O)C(c2ccccc2)=C2CN3C(=O)N(CCc4ccccc4)C(=O)C3(Cc3ccc(C(F)(F)F)cc3)C=C21 (stereo not given),0.437,-1.29 (inactive),0.332 (inactive),-0.379 (inactive),0.866 (inactive),1.19,0.196,-0.102,0.608,-1.01,-2.21 (inactive),0.349,0.582 (inactive),0.316 (inactive),0.482 (inactive),0.668 (inactive),0.0875,-0.462 (inactive),-1.68 (inactive),-0.494
